Measurements taken from PubChem BioAssay AID624351 (Southern Research Specialized Biocontainment Screening …, 2012).
About 1,400 (58%) of roughly 2,400 compounds were called active.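 The calls were made as follows: active = inhibition of 30% or more at any tested dose; inconclusive = primary hits over the limit that were never retested; inactive = the rest.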 So high a share suggests a set chosen from earlier hits. This is one part of the list.

Experiment: ADP Hunter readout inhibition without MgcRacGAP – biochemical, coupled enzyme counter-screen, artefact control for MgcRacGAP inhibitor project, dose response (AID 624351);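 also: signal is the ADP detection kit reading of free GDP without any GAP enzyme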
Settings: fluorescence, no MgcRacGAP; series mostly up to 80 µM

SMILES | IC50
COc1cc(/C=C2\SC(=S)N(Nc3ccccc3)C2=O)ccc1O | 75.4 µM (active)
COc1ccc(C2CC(c3ccc4ccccc4c3)=NN2C(=O)CNC2CCCCC2)cc1 (stereo unspecified) | inactive
Nc1ccc(O)c([N+](=O)[O-])c1 | 43.9 µM (active)
C=CCc1cc(C=Nc2ccc(N3CCOCC3)cc2)cc(OCC)c1O | 14.6 µM (active)
Cc1[nH]nc(-c2ccc(O)c(C)c2O)c1-c1cnn(-c2ccccc2)c1 | 70.7 µM (active)
COc1cc(/C=N/NC(=O)c2ccccc2NS(=O)(=O)c2cccs2)ccc1O | 79 µM (active)
N#CC1=C(S)N(c2ccc(F)cc2)C(c2cccs2)NC1=O (stereo unspecified) | inactive
COc1cc(/C=N/NC(=O)CN(Cc2ccco2)S(=O)(=O)c2ccccc2)ccc1O | 49.9 µM (active)
COc1cccc(CNc2ccc(N3CCCCC3)cc2)c1OC | 4.01 µM (active)
COc1cc2c(cc1NC(=O)C(Cl)Cl)-c1ccc(NC(=O)C(Cl)Cl)cc1C2 | 71.4 µM (active)
S=C(c1ccccc1)N1CCN(c2ccccc2)CC1 | inactive
CC(=O)Oc1ccc2c(=O)c(Oc3ccccc3)coc2c1OC(C)=O | inactive
O=c1/c(=C/c2ccc(O)cc2)sc2n1CCCN=2 | 21.7 µM (active)
CC1=NN(c2ccccc2)C(=O)/C1=C/C=C/C=C/N(C)C | 68.9 µM (active)
CC(=O)N1CCN(c2ccc(NCc3ccc4c(c3)OCO4)cc2)CC1 | 9.9 µM (active)
CN(c1ccc(O)cc1)c1nc(-c2cccnc2)cs1 | 19.9 µM (active)
C/C=C/c1ccc(OCCCCN(C)Cc2ccccc2)c(OC)c1 | inactive
O=C1c2cccc(NCCNCCO)c2C(=O)c2cccc(NCCNCCO)c21 | inactive
C[n+]1c(-c2ccccc2)cc2c(=Cc3ccccc3)c3ccccc3n21 | inactive
COc1cc(/C=N/NC(=O)CCn2nnc3ccccc32)ccc1O | 53.8 µM (active)
COc1ccccc1CNCC(=O)Nc1ccc(N(C)C)cc1 | 63.3 µM (active)
CN(C)CCC(=O)N1C/C(=C/c2ccccc2)C(=O)/C(=C\c2ccccc2)C1 | inactive
O=S(=O)(Nc1ccccc1F)c1cccc(NC(=S)NCCN2CCOCC2)c1 | inactive
CN(C)c1ccc(N/C=C/C(=O)C(C)(C)C)cc1 | 7.04 µM (active)

SMILES | IC50
Nc1ccc2c(c1)Cc1cc(N)c(Cl)cc1-2 | 8.61 µM (active)
O=c1oc2ccccc2cc1-c1csc(Nc2ccc(O)cc2)n1 | 58 µM (active)
CCN(CC)c1ccc(CN2CCC(C(=O)NCc3ccc(C)cc3)CC2)cc1 | inactive
COc1ccc(CN2CCN(c3ccccn3)CC2)c(OC)c1C | inactive
COc1ccc(NC2CCCN(C(=O)COc3ccc(C(C)=O)cc3)C2)cc1 (stereo unspecified) | 74.9 µM (active)
CN(C)CCCN1c2ccc(O)cc2Sc2ccc(Cl)cc21 | 13.1 µM (active)
CCOc1cc(/C=C2\C(=O)ON=C2c2ccccc2)cc(Br)c1O | inactive
COc1cc(C=C2CN(C)C(=O)C2=O)ccc1O | 25 µM (active)
C#CCOCCOCCOCCNc1nc(N2CCN(C(=O)[C@H](CCCCN)n3cc([C@@H](N)C(C)CC)nn3)CC2)nc(N2CCN(C(=O)[C@H](CCCCN)n3cc([C@@H](N)CC(C)C)nn3)CC2)n1 (stereo partly specified) | inactive
CC(=O)N1CCN(c2ccc(NCc3ccc(Br)o3)cc2)CC1 | 12.4 µM (active)
O=C(CN1CCCCCC1)Nc1nc2ccccc2s1 | inactive
Oc1ccc(NC(=S)N=Nc2c(O)[nH]c3ccccc23)cc1 | 27.5 µM (active)
O=C(NCc1ccco1)c1sc(=S)n2c1[nH]c(=O)c1ccccc12 | inactive
CC(C)N1CCN(C(=O)c2cccc(Cl)c2)CC1 | inactive
O=c1c(O)c(-c2ccc(O)cc2)oc2cc(O)cc(O)c12 | 34.5 µM (active)
O=C(N/N=C/c1ccc(O)cc1)NC12CC3CC(CC(C3)C1)C2 | 53 µM (active)
Oc1ccc(C=NNc2ccccn2)c(O)c1 | 20.8 µM (active)
CCc1nc(Nc2ccc(O)cc2)c2oc3ccccc3c2n1 | 19.4 µM (active)
Oc1ccc(/C=N/Nc2cc(N3CCOCC3)nc(N3CCOCC3)n2)cc1O | 75.5 µM (active)
CCCN1C(=O)/C(=C/c2cc(C)n(C)c2C)SC1=Nc1ccc(OCC)cc1 | inactive
COc1cc(/C=C/C(=O)OCC(=O)Nc2cccc(F)c2)ccc1O | 41 µM (active)
COc1cc(CN2CCN(c3ccccc3F)CC2)cc(OC)c1O | inactive
O=C(O)CCCN1C(=O)/C(=C\c2ccco2)SC1=S | inactive
Cc1ccc(-n2sc3ccccc3c2=O)cc1 | inactive

SMILES | IC50
C=CCc1cc(Cl)ccc1OCCn1ccnc1 | inactive
O=C(Oc1ccc2c(c1)OCO2)c1ccc(Br)c(S(=O)(=O)N2CCOCC2)c1 | inactive
COc1cc2oc(-c3ccc(O)cc3)cc(=O)c2c(OC)c1O | 21.9 µM (active)
COc1cc(/C=C2/SC(=Nc3ccc(O)cc3)NC2=O)ccc1O | 27.2 µM (active)
CCOCCCNCC(=O)NCC1CCCCC1 | inactive
COc1cc(C=C2NC(=O)NC2=O)ccc1O | 19.4 µM (active)
COc1ccc(NCC(O)Cn2c(C)c(C)c3ccccc32)cc1 (stereo unspecified) | 66.8 µM (active)
CCOC(=O)c1c(C)n(-c2ccc(C)cc2)c2ccc(OCC(O)CNCC3CCCO3)cc12 (stereo unspecified) | inactive
O=C(CCCC(=O)c1ccccc1)Nc1ccc(O)cc1 | 18.2 µM (active)
CCc1ccc(NC(=O)CNCc2ccc(OC)c(OC)c2)cc1 | inactive
O=c1c2ccccc2sn1-c1ccccc1F | inactive
Cc1ccc(CN2CCN(CC3CC4C=CC3C4)CC2)cc1 (stereo unspecified) | inactive
CCn1c2ccccc2c2cc(CNCc3ccc(OC)cc3OC)ccc21 | inactive
O=[N+]([O-])c1cccc(S(=O)(=O)N/N=C/c2ccc(O)cc2)c1 | 45.2 µM (active)
CCN(CC)CCC(=O)N1C/C(=C/c2ccccc2)C(=O)/C(=C\c2ccccc2)C1 | inactive
O=C(Cc1coc2cc(O)ccc12)NNC(=O)c1cccs1 | 33.8 µM (active)
CC/C(=C\c1ccc(N(C)C)cc1)c1ccncc1 | 29.7 µM (active)
N#CC1=C(S)N(c2ccc(F)cc2)C2(CCCCC2)NC1=O | inactive
N#CC1=C(S)N(c2ccccc2)C(c2ccc(-c3cccc(Cl)c3)o2)NC1=O (stereo unspecified) | inactive
CCN1CCN(CCOc2cccc(Oc3ccccc3)c2)CC1 | inactive
O=C(Cc1coc2cc(O)ccc12)N1CCN(S(=O)(=O)c2ccc(Br)cc2)CC1 | 21.6 µM (active)
CCN(CC)c1ccc(NC(=O)Nc2ccccc2)cc1 | 53.3 µM (active)
Oc1ccc(Cl)cc1C=Nc1ccc2c3c(cccc13)CC2 | 14.8 µM (active)
